Measured values taken from ChEMBL document CHEMBL1201862, “PubChem BioAssay data set” (2004).
Screen size: about 400,000 compounds; about 2,100 (0.53%) were called active. Inconclusive results (about 14%) are left out. How the calls were made is not given here. This excerpt belongs to a sample that is enriched for actives.

Biological target: Ataxin-2 (Homo sapiens) (UniProt Q99700)
Assay: qHTS for Inhibitors of ATXN expression.
Assay type: functional

Chain of Ataxin-2 (Homo sapiens) (Q99700 whole entry): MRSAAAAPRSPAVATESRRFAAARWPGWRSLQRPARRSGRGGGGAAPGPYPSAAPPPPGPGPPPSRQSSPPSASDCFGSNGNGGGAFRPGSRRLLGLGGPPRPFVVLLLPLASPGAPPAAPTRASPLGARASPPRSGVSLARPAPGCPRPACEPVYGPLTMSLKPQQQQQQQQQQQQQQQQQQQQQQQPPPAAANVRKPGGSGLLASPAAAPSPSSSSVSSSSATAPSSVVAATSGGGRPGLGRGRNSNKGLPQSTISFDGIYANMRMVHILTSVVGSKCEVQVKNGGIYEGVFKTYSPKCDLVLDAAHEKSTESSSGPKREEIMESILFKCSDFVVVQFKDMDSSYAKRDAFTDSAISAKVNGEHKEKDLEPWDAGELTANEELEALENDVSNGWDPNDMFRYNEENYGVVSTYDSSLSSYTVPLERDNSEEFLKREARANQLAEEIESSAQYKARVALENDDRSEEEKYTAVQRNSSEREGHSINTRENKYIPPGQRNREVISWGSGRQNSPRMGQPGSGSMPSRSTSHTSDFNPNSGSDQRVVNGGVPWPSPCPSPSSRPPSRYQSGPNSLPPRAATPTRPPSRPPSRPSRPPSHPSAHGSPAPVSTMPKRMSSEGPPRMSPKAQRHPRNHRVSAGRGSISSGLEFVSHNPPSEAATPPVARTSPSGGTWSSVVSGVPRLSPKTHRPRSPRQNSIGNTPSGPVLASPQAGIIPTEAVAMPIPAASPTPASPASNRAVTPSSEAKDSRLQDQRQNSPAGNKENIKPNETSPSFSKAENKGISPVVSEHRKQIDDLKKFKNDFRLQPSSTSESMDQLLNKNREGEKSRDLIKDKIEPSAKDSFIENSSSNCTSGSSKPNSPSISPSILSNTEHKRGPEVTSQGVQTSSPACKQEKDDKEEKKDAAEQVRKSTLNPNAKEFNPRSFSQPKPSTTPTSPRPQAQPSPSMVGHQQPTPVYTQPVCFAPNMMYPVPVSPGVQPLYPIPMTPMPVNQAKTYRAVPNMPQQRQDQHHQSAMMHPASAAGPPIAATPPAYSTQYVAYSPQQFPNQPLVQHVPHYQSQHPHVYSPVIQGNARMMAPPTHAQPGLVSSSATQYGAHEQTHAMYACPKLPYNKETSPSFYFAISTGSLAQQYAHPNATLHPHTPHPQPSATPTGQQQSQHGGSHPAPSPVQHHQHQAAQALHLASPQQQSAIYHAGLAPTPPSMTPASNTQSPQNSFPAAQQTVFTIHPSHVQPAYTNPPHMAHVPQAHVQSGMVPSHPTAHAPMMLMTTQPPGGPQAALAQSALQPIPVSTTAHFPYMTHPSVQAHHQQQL

Row | Structure (SMILES) | Potency
1 | Cc1c(C(=O)Nc2ccc(S(=O)(=O)N(C)C3CCN(C)CC3)cc2)oc2c(Cl)cccc12 | 39.8 µM (active)
2 | CC(C)CC(COCc1cccc(Cl)c1)N1CCN(C(=O)c2ccc(C(F)(F)F)cc2)CCC1=O (centres undefined) | 39.8 µM (active)
3 | CC(=O)Oc1c(-c2ccco2)oc2ccccc2c1=O | inactive
4 | CCN(CC)S(=O)(=O)c1ccc(C(=O)OCCN2C(=O)c3cccc4c(N5CCOCC5)ccc(c34)C2=O)cc1 | inactive
5 | CC[N+]1(C)CCC(O)(/C=C/c2ccccc2)C(C(=O)/C=C/c2ccccc2)C1 (centres undefined) | 10.6 µM (active)
6 | Cc1ccc(C(=O)OCn2ncc(Cl)c(Cl)c2=O)cc1 | 20 µM (active)
7 | CCSc1nnc(NC(=O)CN2C(=O)C3CC=CCC3C2=O)s1 (centres undefined) | inactive
8 | Cc1[nH]c2ccccc2c1/C=N/Nc1ccc([N+](=O)[O-])cc1 | inactive
9 | O=C1CC2C(=O)NCCN2C(NC(=O)c2ccc(Cl)cc2)=N1 (centres undefined) | inactive
10 | COc1ccc(C2=CC(c3ccc(N(C)C)cc3)n3nnnc3N2)cc1 (centres undefined) | inactive
11 | COc1ccc(NC(=O)c2ccc(-c3ccc(-c4noc(C)n4)cc3C)cc2)cc1N1CCN(C)CC1 | 39.8 µM (active)
12 | Oc1c(Cl)cc(Cl)cc1/C=N/c1nc[nH]n1 | inactive
13 | COCc1cc(C)nc2sc(C(=O)Nc3ccc(C(C)=O)cc3)c(N)c12 | inactive
14 | CCCCNc1c(-c2ccc(OC)c(SC(C)CC)c2)nc2cnccn12 (centres undefined) | inactive
15 | CC(=O)Nc1ccc(O)c(-c2nc3ccccc3s2)c1 | inactive
16 | CC(OC(=O)C1COc2ccccc2O1)C(=O)c1ccccc1 (centres undefined) | inactive
17 | Cc1ccc(/C=C2\SC(=S)N(CCC(=O)NNC(=O)c3ccncc3)C2=O)cc1 | inactive
18 | CCOC(=O)COc1nc(-c2ccco2)cc(-c2ccco2)c1C#N | inactive
19 | O=C(/C=C/c1ccc(S(=O)(=O)N2CCOCC2)cc1)NCCCn1ccnc1 | inactive
20 | Cc1nc2c(OCc3ccc(OC(F)F)cc3)cccn2c1N(C)C(=O)CCC1CCCC1 | 39.8 µM (active)
21 | COCCNC(=O)c1nn2c(C(F)(F)F)cc(-c3ccccc3)nc2c1Cl | inactive
22 | Cc1ccc(S(=O)(=O)N2CCCCC2)cc1C(=O)N(C)CC(=O)Nc1ccc(Cl)c(C(F)(F)F)c1 | 35.5 µM (active)
23 | O=C(c1cc2cc(Cl)ccc2[nH]1)N1CCc2ccccc2C1 | inactive
24 | Cc1csc(NC(=O)c2sc3nc(-c4cccs4)ccc3c2N)n1 | inactive
25 | COCC(C)NC(=O)c1cnn2c(C(F)F)cc(-c3ccccc3)nc12 (centres undefined) | inactive

Row | Structure (SMILES) | Potency
26 | COc1cccc(C2C=C(c3cccs3)Nc3ncnn32)c1OC (centres undefined) | inactive
27 | O=C(NN/C=C1\C(=O)N(c2ccc(Cl)cn2)C(=O)c2ccccc21)c1ccncc1 | inactive
28 | CCN(CC)c1ccc2c(Cl)c(Br)c(=O)oc2c1 | inactive
29 | O=C(NC1CC1)c1cccc(S(=O)(=O)N2CCOCC2)c1 | inactive
30 | Cc1nc2c(o1)C(=O)c1ccccc1C2=Nc1ccccc1 | 31.6 µM (active)
31 | CCOc1ccc(Nc2nc3c(S(=O)(=O)c4cccc(Cl)c4)nnn3c3ccsc23)cc1 | inactive
32 | COc1ccccc1-c1cc(SC)c(C#N)c(=O)o1 | 35.5 µM (active)
33 | O=C(Nc1c(C(=O)c2ccc(F)cc2)oc2ccccc12)c1cc(-c2ccccc2)on1 | inactive
34 | O=C(O)/C(=C\c1ccco1)NC(=O)c1ccco1 | inactive
35 | Cc1ccc2cccc(NS(=O)(=O)c3ccccc3)c2n1 | inactive
36 | CN1C[C@@H]2[C@@H]3C(=O)N(Cc4ccccc4)C(=O)[C@@H]3[C@](Cc3ccccc3)(C1=O)N2C(=O)c1ccc(C(C)(C)C)cc1 | 15.8 µM (active)
37 | CC(CN1CCCCC1)OC(=O)c1ccco1 (centres undefined) | inactive
38 | COc1ccc(S(=O)(=O)N2CCN(C(=O)c3cc4c(s3)CCCC4)CC2)cc1 | inactive
39 | CCCn1c(/C=N/Nc2nc3ccccc3[nH]2)nc2ccccc21 | 35.5 µM (active)
40 | CCOc1ccc2nc(NCCCNS(=O)(=O)c3ccccc3)c(C#N)cc2c1 | inactive
41 | CCCCn1nc(C(=O)Nc2cc(C(F)(F)F)ccc2N2CCOCC2)ccc1=O | 39.8 µM (active)
42 | COc1ccc(C2=CC(c3cccc(C)c3)n3nnnc3N2)cc1 (centres undefined) | inactive
43 | Cc1nn2c(nc(N3CCCCC3)c3ccccc32)c1C=O | inactive
44 | Clc1cccc(Nc2nc(-c3ccncc3)cs2)c1 | inactive
45 | Cc1cccc(Nc2nc(NCc3ccco3)c3ccccc3n2)c1 | 25.1 µM (active)
46 | CCCn1/c(=N\C(=O)c2c(-c3c(F)cccc3Cl)noc2C)c(C(=O)OCC)cc2c(=O)n3ccccc3nc21 | inactive
47 | CC(C(=O)NCC1CCCCC1)N(C)CC(=O)Nc1ccc(N2CCOCC2)cc1 (centres undefined) | inactive
48 | COc1cc(OC)c2c(C)cc(=O)oc2c1C(CCN1CCOCC1)c1ccc2c(c1)OCO2 (centres undefined) | 20 µM (active)
49 | CCCCn1nnnc1C(c1cc2ccccc2o1)N(CCN(C)C)Cc1ccccc1 (centres undefined) | 28.2 µM (active)
50 | CCC(=O)NC1=C(Cl)C(=O)C(NC(=O)CC)=C(Cl)C1=O | 5.01 µM (active)

Row | Structure (SMILES) | Potency
51 | CN(CC(=O)Nc1ccc(Cl)cc1)C(=O)COc1ncnc2ccccc12 | inactive
52 | Cc1cc(C(F)(F)F)c(C#N)c(SCC(=O)Nc2nc3cc(Br)ccc3s2)n1 | inactive
53 | O=[N+]([O-])c1ccc(S(=O)(=O)NCCc2cn3ccccc3n2)cc1 | inactive
54 | Cc1cccc(NC(c2ccccc2C)c2ccc3ccc(C)nc3c2O)n1 (centres undefined) | inactive
55 | COc1cccc(CNc2nc[nH]n2)c1OCc1ccccc1F | inactive
56 | CCN(CC)c1nc2ccccc2nc1C(C#N)C(=O)NCCc1ccccc1 (centres undefined) | inactive
57 | Cc1ccccc1Nc1c(-c2ccc(N3CCOCC3)cc2)nc2cccc(C)n12 | 22.4 µM (active)
58 | CCOc1cc(CNCCCN2CCOCC2)cc(Br)c1OCC(=O)Nc1cccc(C(F)(F)F)c1 | 20 µM (active)
59 | CCc1cccc(NC(=O)C2CCN(c3ncnc4sc(C)c(C)c34)CC2)c1 | 33.6 µM (active)
60 | CCOc1ccc(C2=CC(c3cc(Br)ccc3F)n3ncnc3N2)cc1Cl (centres undefined) | inactive
61 | COC(=O)CCCC(=O)NC1CCCc2c1cnn2-c1ccc(F)cc1F (centres undefined) | inactive
62 | COc1ccc(C2OC3=Nc4cc(C)c(C)cc4NC3=C2O)cc1 (centres undefined) | inactive
63 | Cc1cccc(NS(=O)(=O)c2ccc3nc(O)cc(C(=O)OC(C)C(=O)Nc4ccc([N+](=O)[O-])cc4)c3c2)c1 (centres undefined) | inactive
64 | CCCOC(=O)c1cccc(Nc2nc(-c3cccnc3)nc3ccccc23)c1 | 35.5 µM (active)
65 | Cc1ccc(NC(=O)c2cccc(Oc3ccc([N+](=O)[O-])cc3)c2)c(C(=O)O)c1 | inactive
66 | Oc1c(Br)cc(Cl)cc1/C=N/c1ccc(N2CCOCC2)cc1 | inactive
67 | CCCN(CCC)CC(O)Cn1cc(/C=C/C(=O)c2ccc(OCC)cc2)c2ccccc21 (centres undefined) | inactive
68 | CCCCNC(=O)c1ccc(Cn2c(=S)[nH]c3c([nH]c4ccc(OC)cc43)c2=O)cc1 | 39.8 µM (active)
69 | O=c1oc2ccccc2cc1-c1nc(-c2cccs2)cs1 | inactive
70 | CC(C)NC(=O)N1c2ccccc2Sc2ccccc21 | inactive
71 | CCCCCOc1ccc(CSC2=NCCN2)cc1[N+](=O)[O-] | 35.5 µM (active)
72 | O=C(Nc1cccnc1)Nc1cccc(F)c1 | inactive
73 | CCCCN(CCCNC(=O)c1cc(Nc2ccc(OC)c(OC)c2)nc2ccccc12)Cc1ccccc1 | 22.4 µM (active)
74 | C=CCc1cc(/C=C2\C(=N)N3N=C(CC(=O)N4CCOCC4)SC3=NC2=O)cc(OC)c1O | inactive
75 | Cc1ccc(-c2ocnc2C(=O)Nc2nc(C)cs2)cc1 | inactive

Row | Structure (SMILES) | Potency
76 | CCCCN1CCc2c(c3ccccc3n2Cc2ccccc2)C1 | 28.2 µM (active)
77 | CC(C)c1ccc(C2=CC(c3cccc(Cl)c3)n3ncnc3N2)cc1 (centres undefined) | inactive
78 | FC(F)(F)c1cc(-c2cccs2)nc2ncnn12 | inactive
79 | C#CCN1C(=O)S/C(=C\c2cc3c(cc2OC)OCO3)C1=O | inactive
80 | O=C(NCCc1ccccc1)C(=O)NCC1OCCN1S(=O)(=O)c1ccc(Br)cc1 (centres undefined) | inactive
81 | COc1ccc(NC(=O)c2ccc(S(=O)(=O)C(F)F)cc2)c(OC)c1 | inactive
82 | O=C(Nc1cccc(NC(=O)c2cc([N+](=O)[O-])ccc2Cl)n1)c1cc([N+](=O)[O-])ccc1Cl | 22.4 µM (active)
83 | CCCCC[C@@H](C)N1C[C@@H](COCc2ccccc2)Oc2cc(N3CC[C@H](N(C)C)C3)ccc2S1(=O)=O | 31.6 µM (active)
84 | NNC(=O)c1oc2nc(-c3ccc(Cl)cc3)cc(-c3ccccc3)c2c1N | inactive
85 | Cc1ccccc1N1CCN(Cc2nc(Cc3ccccc3)no2)CC1 | inactive
86 | CC(C)(C)c1cc(C(c2cccnc2)N2CCN(CCO)CC2)cc(C(C)(C)C)c1O (centres undefined) | 25.1 µM (active)
87 | Cc1ccc([C@H]2C[C@@H](O)[C@H](n3cc(-c4ccc(F)cc4)nn3)CN2C(=O)C2CCCCC2)cc1 | 22.4 µM (active)
88 | Cc1ccc2nc3nc(NCC4CCCO4)c(C(=O)NC4CCCC4)cc3c(=O)n2c1 (centres undefined) | inactive
89 | CCc1ccccc1-n1c(C)nc2cc(C(=O)NCCc3ccc(Cl)cc3)ccc21 | 44.7 µM (active)
90 | Cc1cc(C)c(C#N)c(OCc2ccc(Cl)nc2)n1 | inactive
91 | CCCc1sc(N/N=C/c2ccccn2)nc1-c1ccc(Br)cc1 | 17.8 µM (active)
92 | C=CCC[C@@H](Cc1ccc(F)cc1)C(=O)OC[C@H](C)NC(=O)[C@H](CC=C)CC(=O)N(CCO)Cc1ccccc1 | 28.2 µM (active)
93 | COc1ccc(/C=C2\C(=O)N(c3c(Cl)cc(Cl)cc3Cl)N=C2NC(=O)c2cccc([N+](=O)[O-])c2)cc1 | 22.4 µM (active)
94 | COc1ccc(Cl)cc1NC(=O)CN1C(=O)NC(C)(Cc2ccc(OC)c(OC)c2)C1=O (centres undefined) | inactive
95 | Cc1ccc(S(=O)(=O)c2nnn3c2nc(NC2CCN(Cc4ccccc4)CC2)c2ccccc23)cc1C | 39.8 µM (active)
96 | COc1ccc(CCNc2ccc(C(CC(N)=O)NC(=O)c3ccc(Br)cc3)cc2[N+](=O)[O-])cc1 (centres undefined) | 31.6 µM (active)
97 | CCCCCCc1cc2cc(S(=O)(=O)c3ccc(C)cc3)c(=O)oc2cc1O | inactive
98 | COCCCn1c(=N)c(C(=O)NC2CCCCC2)cc2c(=O)n3ccccc3nc21 | inactive
99 | CCOc1cc(/C=N\NC(=O)Cc2ccccc2)ccc1OCC(=O)Nc1ccc(C)c(C)c1 | 31.6 µM (active)
